Results reported in PubChem BioAssay (EPA / NIEHS).
Where a structure was tested more than once in an assay, its records may differ in their call. Active and inactive are the calls of the source. How the source made its calls: active means hit-call score of the fitted dose curve at least 0.9, where 1 is the maximum; inactive means score below 0.9.

target: CCAAT/enhancer-binding protein beta (Homo sapiens) (UniProt P17676); test: ATG_C_EBP_CIS: Attagene CIS-FACTORIAL HepG2 Assay for human CCAAT/Enhancer Binding Protein (C/EBP) beta (AID 2282927); conditions: HepG2 Attagene cis-factorial transcription factor reporter; actives raise or lower the signal
Method: ATG_CIS is a cell-based, multiplexed-readout assay that uses HepG2, a human liver cell line, with measurements taken at 24 hours after chemical dosing in a 24-well plate.ATG_C_EBP_CIS is one of 52 assay component(s) measured or calculated from the ATG_CIS assay. It is designed to make measurements of mRNA induction, a form of inducible reporter, as detected with fluorescence intensity signals by Reverse transcription polymerase chain reaction (RT-PCR) and Capillary electrophoresis technology.Data from the assay component ATG_C_EBP_CIS was analyzed into 1 assay endpoint. This assay endpoint, ATG_C_EBP_CIS, was analyzed with bidirectional fitting relative to DMSO as the negative control and baseline of activity. Using a type of inducible reporter, measures of mRNA for gain or loss-of-signal activity can be used to understand the reporter gene at the transcription factor-level as they relate to the gene CEBPB. Furthermore, this assay endpoint can be referred to as a primary readout, because this assay has produced multiple assay endpoints where this one serves a reporter gene function. To generalize the intended target to other relatable targets, this assay endpoint is annotated to the dna binding intended target family, where the subfamily is basic leucine zipper.
Human liver HepG2 cells are transiently transfected with multiple reporter transcription units (MRTUs) in 6-well plates using FuGene 6 reagent (Roche; 3 ml FuGene/1 mg DNA). The MRTU constructs are regulated by a cis-regulating element (promoter). […] A major difference between the CIS and TRANS system is that in CIS activities of endogenous TFs are measured, whereas the TRANS assay evaluates changes in activities of exogenous, chimeric NR-Gal4 proteins. […] At the end of 24 hour incubation, total RNA was isolated using TriZol reagent (Invitrogen). The isolated RNA is then reverse-transcribed using oligo(dT) primer and Mo-MLV reverse transcriptase (Invitrogen) with DNAse I (Ambion) treatment for 30 min. The one-tenth of the produced cDNA was amplified by PCR using Taq DNA polymerase (Invitrogen) and two reporter sequence-specific primers. The PCR products were fluorescently labeled by primer extension with 6-arboxyfluorescein (6-FAM) 5'-labeled reporter sequence-specific primer (2 min at 95 C, 20 s at 68 C and 10 min at 72 C) and these products were digested with 5U of HpaI (New England Biolabs) for 2h at 37 C. The fragments were purified using Qiaquick PCR columns (Qiagen), analyzed on an ABI 3130xL genetic analyzer (Applied Biosystems) with peak positions identified by using a set of X-rhodamine (ROX)-labeled MapMarker1000 molecular weight standards (BioVentures). The raw capillary electrophoresis data was processed using Attagraph software (Attagene).

Chain of CCAAT/enhancer-binding protein beta (Homo sapiens) (P17676 whole entry, looked up): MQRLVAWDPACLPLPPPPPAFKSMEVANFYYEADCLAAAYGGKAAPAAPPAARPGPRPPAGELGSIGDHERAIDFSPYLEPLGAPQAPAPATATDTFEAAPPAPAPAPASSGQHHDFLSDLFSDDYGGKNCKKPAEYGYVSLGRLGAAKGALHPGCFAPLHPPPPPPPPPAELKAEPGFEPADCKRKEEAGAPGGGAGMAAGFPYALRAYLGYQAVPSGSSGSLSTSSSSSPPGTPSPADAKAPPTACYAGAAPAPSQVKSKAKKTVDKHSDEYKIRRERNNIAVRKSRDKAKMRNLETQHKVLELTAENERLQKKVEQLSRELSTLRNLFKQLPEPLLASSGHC

SMILES | outcome | AC50
c1ccc(C2CO2)cc1 (stereo not given) | inactive | 
N#CC(Br)(Br)C(N)=O | inactive | 
O=[N+]([O-])C(Br)(CO)CO |  | 156 µM (active)
Nc1ccc(Cc2ccc(N)cc2)cc1 | inactive | 
ClC1=C(Cl)[C@]2(Cl)[C@H]3[C@H]([C@@H]4C=C[C@H]3C4)[C@@]1(Cl)C2(Cl)Cl | inactive | 
CN(C)C(=O)Nc1ccc(Cl)cc1 | inactive | 
CNC(=O)Oc1cccc2c1OC(C)(C)C2 | inactive | 
CC(C)(C)OOC(C)(C)CCC(C)(C)OOC(C)(C)C | inactive | 
CO[C@@H]1[C@H](OC(=O)NC(=O)CCl)CC[C@]2(CO2)[C@H]1[C@@]1(C)O[C@@H]1CC=C(C)C | inactive | 
COC(=O)Nc1nc2ccccc2[nH]1 | inactive | 
c1ccc2c(c1)-c1cccc3cccc-2c13 | inactive | 
OCCCl | inactive | 
CCC12COCN1COC2 | inactive | 
CC(C)(O)c1cnn2c(-c3ccc(F)c(-c4c(F)cccc4C#N)c3)cnc2n1 | inactive | 
CCOC(=O)[C@]1(c2ccccc2)Oc2ccccc2[C@@H]1N |  | 33 µM (active)
CCN(CC)N=O | inactive | 
CCC(C)c1ccc(O)cc1 (stereo not given) | inactive | 
CN(C)c1ccccc1 | inactive | 
CCCCCCCCCCCCCN1CC(C)OC(C)C1 (stereo not given) | inactive | 
CCN(CC)CCO | inactive | 

SMILES | outcome | AC50
CC(C)N(Cc1ccccc1)C(=O)C(C)(C)C | inactive | 
C=CCc1ccc2c(c1)OCO2 | inactive | 
O=C(O)C1C2CCC(O2)C1C(=O)O (stereo not given) | inactive | 
c1ccc(NNc2ccccc2)cc1 | inactive | 
CC(C)COC(=O)c1ccccc1C(=O)OCC(C)C | inactive | 
COC(=O)c1ccccc1N | inactive | 
Nc1ccc(Cl)cc1N | inactive | 
C[C@]12C=CC3=C4CCC(=O)C=C4CC[C@H]3[C@@H]1CC[C@@H]2O | inactive | 18 µM (active)
O=P(OCCCl)(OCCCl)OCCCl | inactive | 
Clc1ccc(C(c2ccc(Cl)cc2)C(Cl)(Cl)Cl)cc1 | inactive | 
COc1cc(C=O)cc2c1[C@H](COC(N)=O)[C@]1(OC(C)=O)ON2C[C@H]2[C@@H]1N2C(C)=O |  | 61 µM (active)
O=C(N[C@H](c1ccccc1)[C@@H]1CN2CCC1CC2)c1c(Cl)ccc(C(F)(F)F)c1Cl | inactive | 
CCCCCOC(=O)c1ccccc1C(=O)OCCCCC | inactive | 
Brc1ccc(Oc2ccccc2)cc1 | inactive | 
CC(C)(C)C(O)(CCc1ccc(Cl)cc1)Cn1cncn1 (stereo not given) | inactive | 
[O-][Cl+]O | inactive | 
CCNS(=O)(=O)C(F)(F)C(F)(F)C(F)(F)C(F)(F)C(F)(F)C(F)(F)C(F)(F)C(F)(F)F | inactive | 
O=C(Oc1ccc(Br)cc1)N1CCN2CCC1CC2 | inactive | 
Nc1cc(Cl)cc(C(=O)O)c1Cl | inactive | 
